Screens from PubChem BioAssay.
An excerpt weighted towards active compounds, which were near 15% of everything screened.
TDP1 cell noCPT = qHTS for Inhibitors of human tyrosyl-DNA phosphodiesterase 1 (TDP1): qHTS in cells in absence of CPT; DT40 Tdp1-/- hTDP1 cells, no CPT, ATP luminescence, 48 h; Potency, µM (doses to about 46.2 µM), for the others: at the highest dose activity change, negative = growth inhibition, usual class: inhibitors; AID 686978, 2013; 420,000 compounds, 15% hits; further: nearly all actives have a fitted effect of over 55% in size
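Cells were dispensed at 400 per well, compounds added by pin tool, plates incubated ≥48 hr at 37 °C, then CellTiter-Glo added for 30 min at room temperature before luminescence reading. Line: DT40 Tdp1-/- complemented with hTDP1; camptothecin omitted.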
TDP1 cell CPT = growth inhibition of DT40 Tdp1-/-;hTDP1 cells with camptothecin (screen for TDP1 inhibitors). Potency, µM (doses to about 46.2 µM), for inactives: top-dose activity change, negative = growth inhibition, actives largely listed as inhibitors. chicken DT40 Tdp1-/-;hTDP1 cells + 20 nM CPT, ATP luminescence, 48 h. AID 686979. 420,000 compounds, 12% hits; further: nearly all actives have a fitted effect of over 55% in size
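Chicken DT40 Tdp1-/- cells complemented with human TDP1, 400 cells/well, exposed to compounds plus 20 nM camptothecin for at least 48 h at 37 C; viability read as ATP content by CellTiter-Glo luminescence.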
12-LOX inh = inhibitors of human 12S-lipoxygenase ALOX12; P18054; purified 12hLO, xylenol orange hydroperoxide absorbance; Potency, µM (titrated, usually from 108 µM), for inactives: at the top dose activity change, negative = inhibition, most hits filed as inhibitors; 580,000 compounds, 1.1% hits
Target sequence (P18054 whole entry, looked up): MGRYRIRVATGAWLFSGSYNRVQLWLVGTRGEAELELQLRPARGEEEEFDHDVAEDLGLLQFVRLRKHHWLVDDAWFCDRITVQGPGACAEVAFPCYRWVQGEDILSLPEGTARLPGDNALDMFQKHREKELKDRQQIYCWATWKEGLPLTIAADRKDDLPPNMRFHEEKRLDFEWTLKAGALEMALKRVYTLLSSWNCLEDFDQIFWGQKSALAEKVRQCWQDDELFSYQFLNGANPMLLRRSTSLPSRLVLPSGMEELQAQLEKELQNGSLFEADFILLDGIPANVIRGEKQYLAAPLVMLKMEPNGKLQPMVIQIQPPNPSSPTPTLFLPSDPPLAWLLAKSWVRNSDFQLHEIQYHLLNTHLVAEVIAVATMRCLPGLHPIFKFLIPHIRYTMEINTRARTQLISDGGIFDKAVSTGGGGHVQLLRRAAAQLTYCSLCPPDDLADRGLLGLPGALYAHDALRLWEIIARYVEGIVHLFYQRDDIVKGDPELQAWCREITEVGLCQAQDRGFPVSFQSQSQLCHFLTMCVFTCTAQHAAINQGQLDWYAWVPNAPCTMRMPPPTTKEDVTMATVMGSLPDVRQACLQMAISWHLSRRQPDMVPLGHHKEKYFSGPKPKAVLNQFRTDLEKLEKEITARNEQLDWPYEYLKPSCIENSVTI
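Purified human 12hLO (150 nM final) in 25 mM Hepes, 0.01% Triton X-100, pH 7.0 was preincubated 15 min at room temperature with compound. Then 40 uM arachidonic acid was added, 30 min. Hydroperoxide was read by Fe-XO absorbance ratio 573/405 nm.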
ELG1 repair inh = inhibitors of ELG1-dependent DNA repair in HEK293T cells | AID 504467 | Potency, µM (top dose mostly 46.1 µM), without a hit: at the top dose activity change, negative = inhibition, hits mostly inhibitors | 330,000 compounds, 2.3% hits | HEK293T ELG1-luciferase reporter, luminescence, 16 h; DNA damage induced by 5-fluorouridine; further: nearly all actives have a fitted effect of over 55% in size
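DMSO vehicle served as the neutral condition. Each well held 2,000 cells given 5-fluorouridine plus compound; after 16 hr at 37 °C/5% CO2, ONE-Glo was added and luciferase measured 30 min later.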
VP16 counter = counter-screen for ROR gamma inhibitors: Gal4-VP16 reporter. Drosophila S2 Gal4-VP16 UAS-luciferase, luminescence, 20 h. Potency, µM (highest dose often 53.6 µM), for the others: at the highest dose activity, negative = inhibition, hits mostly inhibitors. 310,000 compounds, 3.5% hits;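 further: Gal4-VP16 expression switched on by copper sulfate through the metallothionein promoter; nearly all actives have a fitted effect of over 50% in size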
RORg inh = blocks mouse ROR gamma transcriptional activity; 310,000 compounds, 5.4% hits; Drosophila S2 Gal4-RORgamma UAS-luciferase reporter, 20 h; P51450; Potency, µM (doses to about 53.6 µM), for the others: at the highest dose activity change, negative = inhibition, hits mostly inhibitors; further: nearly all actives have a fitted effect of over 60% in size
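Using a luciferase readout, inhibitors were identified by reduced reporter activity in Drosophila cells coexpressing a copper-inducible Gal4–ROR gamma fusion and UAS-driven Photinus luciferase, incubated 20 hr after 700 uM copper sulfate.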
* hit, by the source's call; u = inconclusive; x = no result given; [ ] = another dose, or the depositor's remark. The call rests on the fitted dose curve; in most records, active means well fitted curve in the direction sought with a large enough effect; inconclusive means small, poorly fitted or top-dose-only effect, or another doubt; inactive means no such curve, though single readings can be large; an effect the other way counts as inactive or inconclusive. On the % scale 0 is the no-effect control and ±100 the full control effect; potency means the concentration at half of the fitted maximal effect.

SMILES	TDP1 cell noCPT	TDP1 cell CPT	12-LOX inh	ELG1 repair inh	VP16 counter	RORg inh
c1coc(-c2nc3nc4ccccc4nc3n2CC2CCCO2)c1 (configuration not stated)	u	-13%	-2%	u	u	u
CCN(CC)S(=O)(=O)c1ccc2oc(C(=O)NCc3ccccc3OC)c(C)c2c1	10µM*	7.3µM*	-14%	x	x	x
N/C(COc1cccc(C(F)(F)F)c1)=N\NC(=O)c1cccnc1Oc1ccccc1	u	u	0%	-19%	1.3µM*	0.5µM*
COc1ccc(CCN2C(=O)c3[nH]nc(-c4ccccc4O)c3C2c2cccc(O)c2)cc1OC (configuration not stated)	u	-1%	-18%	18µM*	-14%	-6%
CN1C[C@@H](NC(=O)c2ccccc2)C[C@H]1c1nc(-c2ccc3c(c2)OCO3)no1	x	x	5%[176 µM]	x	x	x
Cc1ccc(NC(=O)CSc2cn(CC(=O)N3CCCC3)c3ccccc23)cc1Cl	u	26µM*	-23%	x	x	x
COc1ccccc1NC(=O)C(=O)NCC1CCCN1S(=O)(=O)c1cccs1 (configuration not stated)	u	u	23%	-18%	x	x
COc1ccc(/C=C/C(=O)NC(=S)NNC(=O)c2cnccn2)cc1	5.2µM*	2.9µM*	5%	u	6%	-13%
O=C(Nc1cccc(S(=O)(=O)NC2=NCCC2)c1)C1(c2cccc(Cl)c2)CC1	x	x	1%	x	x	x
CC(=O)c1ccccc1-c1ccc2c(c1)CC(CNC(=O)c1ccnc(Cl)c1)O2 (configuration not stated)	21µM*	23µM*	-5%	x	x	x
COc1ccc(CNC(=O)C2(C)Cc3c(-c4ccc(N(C)C)cc4)ccnc3O2)cc1OC (configuration not stated)	u	u	-1%	x	x	x
Cc1ccc(C)c(NC(=S)NCc2ccc3[nH]c4c(c3c2)CCCC4)c1	u	u	u	u	6.3µM*	2µM*
Nc1ncccc1CN1CC[C@@H]2OCC(=O)N(c3ccccc3)[C@H]2CC1	x	x	5%[176 µM]	x	x	x
COCCc1noc([C@@H]2CC(F)(F)CN2C(=O)c2ccccc2F)n1	x	x	40%	x	x	x
CCOc1ccc(NC(=O)c2sc3nc(C)nc(N4CCOCC4)c3c2C)cc1	u	-3%	-1%	13µM*	u	u
CC(=O)Nc1ccc(NC(=S)NC(=O)C2CC2)cc1	2%	3%	0%	u	-2%	-4%
CC(=O)c1cccc(NC(=O)Cn2cnnc2C#N)c1	x	x	-8%	x	x	x
CCOC(=O)c1ccccc1NC(=O)NCc1cccn1Cc1ccc(F)cc1	23µM*	23µM*	6%	x	x	x
CC(=O)NC(C(=O)O)c1ccccc1 (configuration not stated)	x	x	-4%	x	x	x
N#Cc1c(Nc2ccc(Cl)cc2)s[nH]c1=O	12µM*	15µM*	u	0%	u	u
Cc1ccc(C2=NC3(CCN(C(=O)c4ccoc4)CC3)ON2)cc1	x	x	-11%	x	x	x
CN1[C@@H](CCC(=O)NCc2ccccc2)CNC(=O)[C@@H]2[C@H]1CCN2C1CCOCC1	x	x	39%[176 µM]	x	x	x
CC(=O)c1sc(N/N=C\c2ccccc2O)nc1C	0.92µM*	1µM*	-5%	u	4µM*	1.4µM*
Cc1csc(NC(=O)CCc2nc(-c3ccsc3)no2)n1	x	x	-38%	x	x	x
Cc1cccc(-n2nnc(C(=O)NC3CCCCC3)c2N)c1	x	x	-9%	x	x	x
SMILES	TDP1 cell noCPT	TDP1 cell CPT	12-LOX inh	ELG1 repair inh	VP16 counter	RORg inh
O=C(NCCn1nc(-c2ccccc2)ccc1=O)c1ccc(Br)cc1	x	x	48%	x	x	x
CCOc1ccc2c(c1)OC1(CCC(C)C1)CC2=O (configuration not stated)	-18%	-25%	-48%	x	x	x
CCOc1ccc(NC(=O)CSc2oc(-c3cccs3)nc2S(=O)(=O)c2ccc(C)cc2)cc1	3.3µM*	12µM*	u	x	x	x
Cc1nn(C)c(Nc2ccc(Br)cc2)c1Br	18µM*	15µM*	1%	u	11µM*	u
c1ccc(Cn2c(-c3ccco3)nc3nc4ccccc4nc32)cc1	u	13µM*	u	u	4%	9%
CCN(CC)c1ncnc2c1cnn2Cc1ccc(C)cc1	12µM*	u	1%	1%	-9%	14%
COc1ccc(C(=O)N2CCN(C(=O)c3ccccc3)C[C@@H]2C(=O)N[C@H]2CCCNC2=O)cc1	x	x	21%	x	x	x
Cc1ccc(C)c(NC(=O)CCNC(=O)Cc2ccccc2)c1	x	x	-18%	x	x	x
Cc1cccc(C)c1NS(=O)(=O)c1ccc2c(c1)[C@H]1C=CC[C@H]1[C@@H](c1ccc(Cl)cc1)N2	13µM*	16µM*	u	x	x	x
Cc1[nH]c2ccc(F)cc2c1CCN(Cc1cccnc1)C(=S)Nc1ccc(F)cc1	-27%	-17%	4%	u	-14%	1%
Nc1nonc1-n1nnc(C(=O)N/N=C/c2ccc(Br)cc2)c1CSC1=NCCS1	26µM*	u	36%	u	u	-124%
COc1cc(CNS(=O)(=O)c2ccc3c(c2)CC(C)N3C(C)=O)cc(OC)c1OC (configuration not stated)	u	10µM*	3%	-4%	22µM*	29%
CCn1cc(C2N3CC4(CC)CN2CC(CC)(C3)C4=O)c2ccccc21 (configuration not stated)	18µM*	u	2%	x	x	x
